Source: PubChem (National Center for Advancing Translational Sciences (NCATS))
This is a sample that favours compounds with a hit; in the whole collection about 2.4% have one here.
Pol eta inh: blocks human DNA polymerase eta activity | 390,000 compounds, 1.2% hits | Q9Y253 | Potency, µM (titrated, usually from 114 µM), inactives show at the top dose activity change, negative = inhibition, actives largely listed as inhibitors | AID 588591 | recombinant Pol eta, fluorescent DNA replication assay; further: on the % scale 0 is the no-effect control and ±100 the full control effect
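Pol eta (10 nM) was preincubated with compounds for 15 min at room temperature, after which fluorescent replication substrate (50 nM final) was added to start the reaction. Fluorescence was read kinetically at 0 and 10 min.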
FEN1 inh: human FEN1 inhibition; P39748; 390,000 compounds, 0.35% hits; Potency, µM (highest dose often 114 µM), for the others: top-dose activity change, negative = inhibition, usual class: inhibitors; Recombinant FEN1 flap cleavage, fluorescence, 15 min; further: on the % scale 0 is the no-effect control and ±100 the full control effect; nearly all actives have a fitted effect of over 65% in size
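In this screen, 50 nM flap DNA substrate was added to 10 nM FEN1 pretreated with compound for 15 min at room temperature; cleavage was followed with reads at 0 and 15 min, and Hill fitting gave concentration–response parameters.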
Pol beta inh: DNA polymerase beta (human) inhibition; Pol beta primer extension/strand displacement, fluorescence kinetic; Potency, µM (titrated, usually from 114 µM), without a hit: at the highest dose activity change, negative = inhibition, actives largely listed as inhibitors; 340,000 compounds, 1.3% hits; AID 485314; further: on the % scale 0 is the no-effect control and ±100 the full control effect
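Pol beta (10 nM) and compounds were preincubated 15 min at room temperature, then 50 nM substrate (final) started primer extension/strand displacement. Reads were taken at 0 and 10 min; concentration-response data were fitted to a four-parameter Hill equation.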
TDP1 inh: inhibitors of human tyrosyl-DNA phosphodiesterase TDP1; recombinant TDP1, AlphaScreen DNA substrate cleavage; Potency, µM (doses to about 130 µM), inactives show at the top dose activity change, negative = inhibition, actives largely listed as inhibitors; 350,000 compounds, 0.28% hits; AID 485290; further: on the % scale 0 is the no-effect control and ±100 the full control effect; nearly all actives have a fitted effect of over 40% in size
Target sequence (Q9NUW8 whole entry, looked up): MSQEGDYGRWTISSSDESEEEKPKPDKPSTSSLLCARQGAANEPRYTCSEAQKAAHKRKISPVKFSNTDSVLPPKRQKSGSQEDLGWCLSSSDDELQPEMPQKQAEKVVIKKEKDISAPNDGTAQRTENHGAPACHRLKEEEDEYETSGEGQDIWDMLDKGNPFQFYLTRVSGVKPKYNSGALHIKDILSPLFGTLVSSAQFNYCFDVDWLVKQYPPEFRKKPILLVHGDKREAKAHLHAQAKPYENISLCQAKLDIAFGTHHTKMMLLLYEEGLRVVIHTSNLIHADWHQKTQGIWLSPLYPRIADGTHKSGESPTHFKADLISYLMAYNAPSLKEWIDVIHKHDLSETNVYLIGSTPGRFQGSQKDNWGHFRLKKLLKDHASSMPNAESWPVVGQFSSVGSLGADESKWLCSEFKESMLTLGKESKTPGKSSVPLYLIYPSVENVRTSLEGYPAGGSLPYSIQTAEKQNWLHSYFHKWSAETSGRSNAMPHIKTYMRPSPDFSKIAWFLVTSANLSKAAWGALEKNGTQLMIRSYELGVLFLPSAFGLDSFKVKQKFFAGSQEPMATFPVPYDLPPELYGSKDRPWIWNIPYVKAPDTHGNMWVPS
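Signal: AlphaScreen proximity between streptavidin donor and anti-FITC acceptor beads on intact substrate. Reaction: Tdp1 1 nM, substrate 15 nM final, 5 min RT after 15 min compound preincubation.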
Pol kappa inh: DNA polymerase kappa (human) inhibition. Potency, µM (titrated, usually from 107 µM), without a hit: at the top dose activity, negative = inhibition, most hits filed as inhibitors. Q9UBT6. 400,000 compounds, 0.53% hits. purified Pol kappa, fluorescent DNA synthesis assay, 10 min; further: on the % scale 0 is the no-effect control and ±100 the full control effect
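Readout: fluorescence, taken kinetically at 0 and 10 min. Conditions: 10 nM Pol kappa, 15 min RT compound preincubation, 50 nM substrate final. Controls: enzyme-free buffer wells.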
POLI inh: inhibitors of human DNA polymerase iota; Q9UNA4; Pol iota fluorescent replication assay, 10 min; Potency, µM (highest dose often 115 µM), inactives show top-dose activity, negative = inhibition, hits mostly inhibitors; 390,000 compounds, 1% hits; AID 588590
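Pol iota at 10 nM preincubated 15 min with compounds at room temperature; reaction started with fluorescent substrate, 50 nM final. Fluorescence read kinetically at 0 and 10 min; buffer-only wells as negative control.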
* = called active by the depositor; ? = inconclusive; . = no result given; [ ] = dose if it differs, or a comment. The call rests on the fitted dose curve; in most records, active means well fitted curve in the direction sought with a large enough effect; inconclusive means small, poorly fitted or top-dose-only effect, or another doubt; inactive means no such curve, though single readings can be large; an effect the other way counts as inactive or inconclusive. Potency means the concentration at half of the fitted maximal effect.

SMILES	Pol eta inh	FEN1 inh	Pol beta inh	TDP1 inh	Pol kappa inh	POLI inh
O=C(NCc1cccnc1)c1ccc(NS(=O)(=O)c2ccccc2)cc1	-4%	-5%	52%	3.5µM*	-5%	14%
CCOc1cccc(/C(O)=C2/C(=O)C(=O)N(CCOC)C2c2ccco2)c1 (configuration not stated)	?	7%	79µM*	.	-12%	?
O=C1c2cccc3c([N+](=O)[O-])ccc(c23)C(=O)N1O	2.8µM*	3.2µM*	?	.	-1%	-13%
Nc1cc(N)cc(N)c1	.	?	.	.	?	1.6µM*
COc1cc(C(=O)Nc2ccc(C)c(S(=O)(=O)N(C)C)c2)ccc1OCC(=O)N1CCOCC1	?	1%	.	-2%	-9%	50µM*
CCc1ccc(NCc2cc3ccc(OC)cc3n(CC(=O)Nc3c(C)cc(C)cc3C)c2=O)cc1	-9%	0%	2%	8%	-6%	25%
N#C/C(=N\Nc1cccc([N+](=O)[O-])c1)C(=O)c1ccc(Br)cc1	79µM*	-28%	5%	11%	-34%	?
COc1cc2c(NC3CCN(C)CC3)nc(N3CCCCC3)nc2cc1OCCOCCN(C)C	.	?	.	.	-29%	50µM*
Cc1c(NS(=O)(=O)c2cccc(C(=O)NCc3ccco3)c2)c(=O)n(-c2ccccc2)n1C	?	?	.	.	-36%	35µM*
COc1cc(NS(=O)(=O)c2cc(Br)cc3c2N(C(C)=O)C(C)C3)cc(OC)c1 (configuration not stated)	-11%	-2%	-16%	0%	-16%[60.1 µM]	-13%
COc1ccc([N+](=O)[O-])c(S(=O)(=O)c2ccccc2)n1	-6%	2%	21%	10%	1%	14µM*
O=C1Nc2ccccc2/C1=C/c1cccnc1	18%	-14%	31%	1%	-12%[60.1 µM]	?
CCOc1ccc(C=Nc2ccc(/C=C/c3ccnc4ccccc34)cc2)cc1OCC	.	-7%	.	.	-9%	-9%
CS(=O)(=O)C1=NSC2=NC(=O)/C(=C\c3ccc(OC(=O)c4ccco4)c(Br)c3)C(=N)N21	50µM*	?	?	5%	-29%	?
C/C(N)=C(/C#N)C(=O)CSc1nnc(Nc2cccc(C)c2C)s1	-4%	3%	-40%	-3%	-32%	?
O=C(O)COc1ccccc1C1Nc2ccccc2-c2nnc(SCc3ccc(Cl)cc3)nc2O1 (configuration not stated)	-5%	-19%	2.5µM*	.	-19%	-7%
C[C@@H]1[C@@H](Sc2ccccc2)CC(=O)O[C@@H]1c1ccc(-c2ccccc2)cc1	-3%	-4%	.	4%	9%	?
Cc1cc(/C=N/NC(=O)c2cccc(N(C)C)c2)c(C)n1-c1cc(C(=O)O)cc(C(=O)O)c1	20µM*	?	18µM*	.	32µM*	10µM*
CCc1ccc(/C=C2/SC(=S)N(CCCC(=O)Nc3ccccc3C(=O)O)C2=O)cc1	79µM*	-17%	50%	6%	-28%	-12%
O=C(CSc1ncccn1)N1CCCc2ccccc21	-21%	5%	15%	-3%	-6%	113%
Cn1c(-c2ccc(C#N)cc2)c(C#Cc2ccccc2)c2ccccc21	-13%	-11%	.	.	-8%	6%
COc1ccc(-c2oc3ncn4nc(-c5ccccc5O)nc4c3c2-c2ccc(OC)cc2)cc1	-22%	-4%	8%	0%[12.3 µM]	-4%	15%
NC(=O)c1ccsc1NC(=O)COC(=O)c1cc(=O)[nH]c2ccccc12	40µM*	9%	.	.	-16%	?
O=C(CNC(=O)c1ccccc1Cl)OC(C(=O)Nc1cc(C(F)(F)F)ccc1Cl)c1ccccc1 (configuration not stated)	.	.	.	-3%	.	.
Cc1cc(C)c2nc(Cl)c(CN(Cc3ccco3)C(=O)Nc3ccccc3C)cc2c1	-7%	-3%	1%	-4%	-8%	89µM*
